# Compounds with a hit are over-represented: about 2.1% of the library has one in this group of screens.
# TDP43 rescue = inhibitors of TDP-43 toxicity in yeast. TDP-43 expressing yeast growth rescue, BacTiter-Glo, 24 h. Potency, µM (doses to about 46.1 µM), without a hit: top-dose growth rescue (activation), actives largely listed as activators. 410,000 compounds, 1.8% hits. AID 652104; note: % of control where 0% means no effect; nearly all actives have a fitted effect of over 50% in size
#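 Galactose-induced TDP-43 yeast, OD600=0.02, compound pinned; 24 hr, 30 deg C; BacTiter-Glo luminescence for growth. Inhibitors of TDP-43 toxicity read as activators.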
# aSyn rescue = alpha-synuclein toxicity inhibition in yeast. Yeast expressing alpha-synuclein, growth rescue, BacTiter-Glo, 24 h. Potency, µM (series often up to 46.1 µM), for inactives: at the highest dose growth rescue (activation), most hits filed as activators. 370,000 compounds, 0.14% hits. AID 652106; note: % of control where 0% means no effect; nearly all actives have a fitted effect of over 65% in size
#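 Readout is rescue of growth in alpha-synuclein-expressing yeast, so inhibitors of toxicity appear as activators. Growth after 24 hr at 30 deg C in galactose medium is quantified by luminescence.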
# FUS yeast rescue = FUS proteinopathy suppression in yeast | Potency, µM (titrated, usually from 76.6 µM), actives largely listed as activators | AID 1347120 | S. cerevisiae FUS-expressing, growth rescue, OD600, 24 h | 390,000 compounds, 0.24% hits;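 note: plate controls were DMSO vehicle for no effect and reference control for full effect; nearly all actives have a fitted effect of over 55% in size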
#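 Read-out: OD at 600 nm after 24hr at 30C, reporting rescue of FUS-induced yeast toxicity. Cells at OD 0.005 in galactose (2%) minimal medium; compounds tested in a dilution series; CP55940 titration from 92uM final as control.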
# Abeta yeast res = restores growth of yeast expressing A-beta42 peptide | Potency, µM (titrated, usually from 46.1 µM), usual class: activators | 410,000 compounds, 0.063% hits | yeast expressing A-beta42, growth rescue, OD600, 48 h; response scale: 0% DMSO, 100% iron-clioquinol control; note: nearly all actives have a fitted effect of over 55% in size
#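 Yeast A-beta toxicity model in growth medium with pinned compounds, 48 h at 30 C; growth read as absorbance at 600 nm. Normalized to FeCl3/clioquinol equimolar mix (positive) and DMSO (negative).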
# Starred values were filed as active, the others as inactive; i = inactive; u = inconclusive; x = not tested or not shown; [ ] = dose if it differs, or a comment. Calls come from the whole dose curve; as a rule, active = well fitted curve in the direction sought with a large enough effect; inconclusive = small, poorly fitted or top-dose-only effect, or another doubt; inactive = no such curve, though single readings can be large; an effect the other way counts as inactive or inconclusive. Potency is the fitted concentration of half-maximal effect.
SMILES,TDP43 rescue,aSyn rescue,FUS yeast rescue,Abeta yeast res
O=[N+]([O-])c1ccc2c(c1)-c1ccccc1C2O (stereo not drawn),11.2µM*,4.8%,i,i
CCOC(=O)[C@@]12CCCC3=C1N(CCC3)C(=O)[C@H]2CC(=O)NCc1ccc(OC)c(OC)c1,x,x,i,x
Fc1ccccc1CSc1nnc(-c2cccnc2)o1,u,-2.0%,i,i
c1ccc2[nH]c(CNc3nc(N4CCOCC4)nc4c3ncn4-c3ccsc3)nc2c1,x,x,i,x
CSc1ccc(/C=C2\C=Cc3ccc([N+](=O)[O-])cc32)cc1,x,2.9%,x,x
COc1ccc(-c2cc(NCc3ccc(C)cc3)n3cnnc3n2)cc1,11.2µM*,x,i,i
O=C1NCCc2onc(-c3ccc(Br)cc3)c21,35.5µM*,-18.3%,i,i
COc1ccc(N(C(=O)c2snc(C(N)=O)c2N)C(C(=O)NC2CCCC2)c2ccc3ncccc3c2)cc1 (stereo not drawn),-19.8%,-5.0%,28.2µM*,i
Nc1c2c(nc3sc4c(c13)CCCC4)-c1ccccc1CC2,2.51µM*,-6.6%,i,i
COc1ccc(N(C(=O)c2snc(C(N)=O)c2N)C(C(=O)NCc2ccc(F)cc2)c2ccc(O)cc2)cc1 (stereo not drawn),-8.4%,-1.4%,28.2µM*,i
CCOC(=O)CSc1nc2cc(OC)c(OC)cc2c2nc(-c3ccccc3)nn12,3.4%,x,i,i
CN1OC[C@@H]2CN(C(=S)NCCc3ccccc3)[C@H](c3ccccc3Br)C[C@@H]21,12.6µM*,0.3%,i,i
COc1cccc(-n2cnnn2)c1,14.6%,0.3%,i,i
O=C1c2ccccc2CCC12N=NCC2c1ccc(Cl)cc1 (stereo not drawn),u,14.2%,i,i
Cc1cc(C)n2nc(-c3cnn(C)c3C(F)(F)F)cc2n1,12.6µM*,3.3%,i,i
CCS(=O)(=O)c1ncc(Cl)c(C(=O)N2CCN(c3cccc(Cl)c3)CC2)n1,12.6µM*,x,i,i
Cn1cccc1[C@]1(O)C(=O)Nc2ccc(F)cc21,x,x,i,x
O=S(=O)(c1ccc2c(c1)OCCO2)N1CCN(c2nc(-c3ccccc3)nc3ccccc23)CC1,x,-2.0%,x,x
O=C(N[C@@H]1C/C=C\C[C@H](CC(=O)N(CCO)Cc2ccccc2)C(=O)N[C@@H](Cc2ccccc2)COC1=O)OCC1c2ccccc2-c2ccccc21,9.0%,7.1%,31.6µM*,i
C=CCn1c(C)cc(C(=O)CSc2nc3ccccc3o2)c1C,22.4µM*,5.3%,i,i
COc1cccc2sc(NC(=O)c3ccc4c(c3)OCCO4)nc12,29.6%,x,i,i
Cc1ccc(S(=O)(=O)N2C[C@H]3[C@H]4C(=O)N(Cc5ccccc5)C(=O)[C@H]4CC(=O)[C@H]3[C@@H]2c2ccccc2F)cc1,23.3%,2.1%,17.8µM*,i
CCCOc1ccc(-c2csc3ncn(Cc4ccc(C(=O)O)cc4)c(=O)c23)cc1,25.1µM*,-59.9%,i,i
CCCCOC(=O)c1ccc(Nc2nc3ccc(C)cc3n3cnnc23)cc1,5.7%,x,i,i
ON=C1c2ccccc2-c2ccc(Br)cc21,3.16µM*,-8.4%,x,i
SMILES,TDP43 rescue,aSyn rescue,FUS yeast rescue,Abeta yeast res
S=c1nc(C23CC4CC(CC(C4)C2)C3)[nH][nH]1,11.2%,-2.5%,i,i
Cc1nc(-c2ccc(F)cc2)c(CC(=O)N2CCN(S(=O)(=O)c3ccccc3Br)CC2)s1,8.7%,10.4%,x,i
C=Cc1ccc(Cn2c(C(=O)O)c(CNCc3cccs3)c3ccc(C)cc32)cc1,0.0%,x,u,i
CC(=O)N1CCCc2cc(S(=O)(=O)N3CCC(C(=O)NCc4cccc(C)c4)CC3)ccc21,2.9%,x,i,i
O=S(=O)(Nc1ccc(Br)cn1)c1ccc(Cl)s1,11.2µM*,4.7%,i,i
COc1ccccc1N1CCN(C(=O)CSc2n[nH]c(-c3ccccc3Cl)n2)CC1,24.5%,x,i,i
COc1cc(C(=O)NNC(=O)c2nn(C)c(=O)c3ccccc23)cc(OC)c1OC,3.16µM*,-5.6%,i,i
CSc1ccc(CNC(=O)C2CCN(c3nnc(-n4cccc4CNc4ccc(C)cc4)s3)CC2)cc1,-4.7%,x,35.5µM*,i
Cc1cccc(-n2c(SCc3cc(=O)n4ccsc4n3)nc3ccccc32)c1,22.4µM*,11.2%,i,i
O=c1oc2ccccc2c2[nH]ccc12,-18.7%,6.9%,i,i
CCN(C(=O)[C@@H]1CCCN1C(=O)c1cccs1)c1nc2cc(Cl)ccc2s1,12.6µM*,3.3%,i,i
COc1cccc(NC(=O)c2cc(-c3ccco3)nc3ccccc23)c1,-14.4%,-8.1%,i,i
COc1ccccc1N1CCN(C(=O)CN2C(=O)COc3ccc(S(=O)(=O)N4CCOCC4)cc32)CC1,-10.8%,3.7%,i,i
Cc1cc(C)c(S(=O)(=O)N2CCN(C(=O)C3CCCO3)CC2)c(C)c1 (stereo not drawn),1.6%,-15.0%,i,i
O=C(COC(=O)c1c(Cl)cccc1Cl)Nc1ccccc1Br,14.1µM*,3.2%,x,i
O=C(NCCc1c[nH]c2ccccc12)OCc1cn(Cc2ccccc2Cl)nn1,x,x,i,x
CNc1nc(-c2ccccc2)[n+](-c2ccc(C)cc2)s1,14.1µM*,-8.9%,i,i
O=C(Nc1ccccc1Cl)c1ccc(-c2ccccn2)s1,11.2µM*,-0.8%,i,i
COC(=O)CC1Oc2ccccc2-n2cc(-c3ccc(Cl)cc3)nc21 (stereo not drawn),2.9%,x,i,i
FCCCOc1ccc(-c2ccnc3ncnn23)cc1,22.4µM*,3.5%,i,i
OC(c1ccc(F)cc1)c1nc(/C=C/c2ccccc2)cs1 (stereo not drawn),u,17.6%,i,i
COc1ccc(OC(=O)c2c(C)nn(-c3ccccc3)c2C)cc1,22.4µM*,-20.5%,i,i
CCCN1CNc2c(c(=O)[nH]c(=S)n2CCc2cc(Cl)cc(Cl)c2)C1,x,-0.5%,x,x
O=C(CSc1nc(-c2ccc(F)cc2)cc(C(F)(F)F)n1)NCCc1ccccc1,11.0%,x,i,i
CCOc1ccc(N2C(=O)CC(N3CCN(c4ccc(Cl)cc4)CC3)C2=O)cc1 (stereo not drawn),14.1µM*,-15.3%,i,i
SMILES,TDP43 rescue,aSyn rescue,FUS yeast rescue,Abeta yeast res
Cc1ccc(S(=O)(=O)N2CCN(C(=O)CCN3C(=O)c4ccccc4C3=O)CC2)cc1C,15.8µM*,1.5%,i,i
O=c1[nH]c2ccc(Br)cc2c(-c2ccccc2)c1N1CCOCC1,11.0%,-0.5%,i,i
COc1ccccc1CNc1cc(-c2ccccc2)ccc1OC,12.6µM*,-11.5%,x,i
CC(=O)c1cnc(SCc2ccc(Cl)cc2)nc1C,u,22.3%,i,i
COC(=O)[C@@]12CCCCC=C1N(CCc1ccc(Cl)cc1)C(=O)[C@H]2CC(=O)NCc1cccc2ccccc12,x,x,i,x
CSc1ccc(CCNC(=O)c2ccc(CS(=O)(=O)c3ccc(Br)cc3)o2)cc1,4.7%,x,i,i
COc1ccc(-c2nc3scc(CCNS(=O)(=O)c4ccc(F)c(C(F)(F)F)c4)n3n2)cc1OC,14.5%,x,i,i
CCc1cccc(NC(=O)COC(=O)c2ccccc2OCc2ccccc2Br)c1,x,-12.9%,x,x
CCC(C)(C)n1nnnc1C(c1ccncc1)N1CCC(Cc2ccccc2)CC1 (stereo not drawn),-3.1%,12.9%,i,i

# Assay outcomes as filed in PubChem.
